# Source: PubChem
# FMDV antiviral – High Throughput Screening for Foot and Mouth Disease Virus Antivirals; FMDV antiviral cell-based qHTS; Potency, µM (titrated, usually from 57.9 µM), for the others: at the top dose activity change, negative = inhibition, most hits filed as inhibitors; 1.2% of 410,000 active; AID 1159524, 2015; calls by dose curve; tested in HEK293T cells; note: read-out not given here; potency is the fitted concentration of half-maximal effect; nearly all actives have a fitted effect of over 45% in size
# HCMV antiviral – qHTS Assay for inhibitors of the human cytomegalovirus (HCMV); HFF cells, HCMV-luciferase reporter, 72 h; active compounds read low; activity change, negative = inhibition, % at 57.5 µM; 4.5% of 410,000 active; in the data active = activity change below about -60%; inconclusive = no clear call, values can overlap the other calls; inactive = above about -39%
#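 Human foreskin fibroblasts infected with luciferase-reporter HCMV at MOI 1 PFU/cell, compounds at two doses. Luciferase measured 72 h post infection; normalized to buffer-only basal and Salinomycin (10uM) controls.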
# Lassa entry inh – qHTS for Inhibitors of binding or entry into cells for Lassa Virus | Lassa virus pseudotype entry inhibition, cell reporter | Potency, µM (titrated, usually from 37.9 µM), inactives show at the top dose activity change, negative = inhibition, usual class: inhibitors | 1.2% of 300,000 active | AID 540256, 2011; calls by dose curve; tested in HEK293 cells; note: potency is the fitted concentration of half-maximal effect; nearly all actives have a fitted effect of over 50% in size
# Marburg entry inh – qHTS for inhibitors of binding or entry into cells for Marburg Virus; Marburg virus pseudotyped entry inhibition, cell reporter; Potency, µM (series often up to 37.8 µM), inactives show at the top dose activity change, negative = inhibition, actives largely listed as inhibitors; AID 540276, 2011; 1.8% of 300,000 active; calls by dose curve; tested in HEK293 cells; note: potency is the fitted concentration of half-maximal effect
# VACV Venus inh – qHTS for Stage-Specific Inhibitors of Vaccinia Orthopoxvirus: Venus Reporter Primary qHTS. Vaccinia virus Venus reporter expression, fluorescence. Potency, µM (top dose mostly 36.5 µM), for the others: top-dose activity change, negative = inhibition, hits mostly inhibitors. 0.46% of 330,000 active; calls by dose curve; tested in A549 cells; note: potency is the fitted concentration of half-maximal effect; nearly all actives have a fitted effect of over 30% in size
# Vaccinia mCherry – qHTS for Stage-Specific Inhibitors of Vaccinia Orthopoxvirus: mCherry Reporter Primary qHTS | 0.63% of 310,000 active | Potency, µM (doses to about 36.5 µM), for inactives: at the top dose activity change, negative = inhibition, usual class: inhibitors | Vaccinia virus mCherry reporter infection, fluorescence | AID 720579, 2013; calls by dose curve; tested in A549 cells; note: potency is the fitted concentration of half-maximal effect; nearly all actives have a fitted effect of over 35% in size
# Numbers without * were called inactive; i = inactive; ? = inconclusive; · = no result shown; + = active, no number; [ ] = remark or other dose. Sampled rows, rich in hits. Any-hit rate of the full collection: about 6.5%. % is set by controls: 0 for no effect and ±100 for the full control effect.
SMILES,FMDV antiviral,HCMV antiviral,Lassa entry inh,Marburg entry inh,VACV Venus inh,Vaccinia mCherry
COc1ccccc1CCNC(=O)Cc1c(C)c2cc3c(C)coc3cc2oc1=O,3%,-21,-9%[46.1 µM],-4%[46.1 µM],-5%,-10%
CCOC(=O)c1c(C)oc2nc(C)nc(N(C)Cc3ccccc3)c12,?,-14,-24%[46.1 µM],·,-20%,-17%
CC(=NNC(=S)N(Cc1ccccn1)Cc1ccccn1)c1cnccn1,-6%,-98*,2.8µM*,?,3.5µM*,1.4µM*
Cc1nc(N)sc1C(=O)Nc1ccccc1,22%,104,?,?,-3%,·
O=C1c2ccccc2C(=O)c2c(NCCCN(CCO)CCO)cccc21,?,-103*,6%,?,-10%,?
CC(C)c1ccc(NC(=O)N[C@H]2CC[C@@]34CCCN3C(=O)CCC[C@H]4C2Cc2ccccc2)cc1 (some centres not stated),·,9,·,·,·,·
CN(c1cccc(NC(=O)c2ccc(C(C)(C)C)cc2)c1)S(C)(=O)=O,?,-82*,?,?,-20%,i
CCOC(=O)c1ccc(NC(=O)C(CC)Sc2nc3ncccc3[nH]2)cc1 (configuration not stated),-17%,-30,18%[46.1 µM],·,-4%,-3%
CCSc1nc(-c2ccccc2)nc(C(Cl)Cl)n1,-17%,-82*,·,·,10µM*,?
CCOC(=O)C1=C(NC(=S)NC(=O)c2ccccc2)c2ccccc2CC1(C)CC (configuration not stated),0%,?,2.1µM*,5.8µM*,-3%,-17%
Cc1ccc(Cl)cc1N1CCN(C(=O)C2CCN(S(=O)(=O)Cc3ccccc3)CC2)CC1,?,-12,0%[46.1 µM],-9%[46.1 µM],1%,-11%
CC1=CC(C)CC(C)OC(=O)CC(c2ccc(O)cc2)NC(=O)C(Cc2c(Br)[nH]c3ccccc23)N(C)C(=O)C(C)NC(=O)C(C)C1 (configuration not stated),-27%,-98*,0.4µM*,0.32µM*,35µM*,32µM*
COc1cc(CNCc2cc3ccc(F)cc3nc2N2CCOCC2)cc(OC)c1OC,0%,·,·,·,33%,-3%
Cc1nn(-c2ccccc2)c(C)c1/C=N/n1c(-c2ccc(C(C)(C)C)cc2)n[nH]c1=S,-8%,-18,0.11µM*,-26%,-22%,·
CCOC(=O)Cc1csc(NC(=O)CC)n1,·,6,1%,3%,0%,-2%
CN1C(=O)/C(=C\c2ccncc2)SC1=Nc1ccccc1,?,-67*,?,?,-22%,?
CC(=O)c1c(NCc2ccccc2)nc(=O)n(-c2ccccc2)c1C,28%,-29,?,12%,·,·
CCCC[C@]12Cc3cc(OC)c(OC)cc3[C@H](O1)C1=C(CC3(CCCCC3)OC1=O)O2,·,·,·,-24%[14.2 µM],·,·
COc1ccc(-c2cn3cccnc3n2)cc1NC(=O)COc1ccccc1,-10%,-37,-29%[46.1 µM],·,-27%,?
C(=N\Nc1ccccn1)/c1c[nH]c2ccccc12,12%,-68*,-9%[46.1 µM],?,?,?
O=C(Nc1ccccc1F)c1ccc(C(=O)c2ccccc2)cc1,48%,-72*,-5%,?,-17%,-16%
CCOc1ccccc1NS(=O)(=O)c1ccc2c(c1)CC(C)N2C(=O)C1CC1 (configuration not stated),?,-27,-4%[46.1 µM],·,-19%,-17%
COC(=O)CSCc1nc(-c2ccc(C(=O)OC)cc2)oc1C,-4%,-63*,7.1µM*,·,2%,1%
COc1cccc2sc(N3CCN(C(=O)c4ccco4)CC3)nc12,7%,-1,5%,-8%,-16%,i
O=C(Nc1ccc(OC(=O)N2CCCCC2)cc1)N1CCOCC1,?,+,?,?,-4%,-21%
SMILES,FMDV antiviral,HCMV antiviral,Lassa entry inh,Marburg entry inh,VACV Venus inh,Vaccinia mCherry
FC(F)Oc1ccc(COc2ccc3c(-c4ccccn4)noc3n2)cc1,·,12,·,·,·,·
O=C(C1CCN(S(=O)(=O)c2cccc3nonc23)CC1)N1CCN(c2ccccc2)CC1,-8%,-18,14%[46.1 µM],-4%[46.1 µM],-3%,-7%
S=C(Nc1ccc(Br)cc1)NC1CCCC1,36%,-65*,?,-5%,-22%,-16%
CCn1ncc(Br)c1C(=O)Nc1cccc(F)c1,-27%,24,-4%[46.1 µM],2%[46.1 µM],-18%,-12%
Cc1ccc(Cl)cc1S(=O)(=O)N1CCC(C(=O)NC2CCN(Cc3ccccc3)CC2)CC1,-14%,-72*,-12%[46.1 µM],?,0%,-19%
O=[N+]([O-])c1cc(-c2nc(-c3ccccc3)no2)ccc1NCc1cccnc1,15%,51,?,?,-7%,-12%
Cn1c(=O)[nH]c2cc(-c3noc(-c4ccc(F)cc4)n3)ccc21,37%,18,?,·,5%,-6%
COc1cc(NC(=O)CCc2c(C)nc3c(-c4ccc(F)cc4)c(C)nn3c2C)cc(OC)c1OC,?,7,5%[46.1 µM],18%[46.1 µM],-18%,-24%
CCCn1c(CC)nc([N+](=O)[O-])c1S(=O)(=O)c1ccccc1,13µM*,33,?,?,·,·
CCOc1ccccc1Nc1nc2ccccc2nc1NS(=O)(=O)c1ccc(Cl)cc1,?,7,-2%[46.1 µM],-20%[46.1 µM],-20%,-20%
CC(C)(C)C(=O)Nc1cccc(-c2nc3ccccc3[nH]2)c1,-12%,-15,0%,-9%,-20%,·
CCCCN(CC)CCCNC(=O)c1cc2c(=O)[nH]c3ccccc3c2s1,-16%,?,-18%,7.1µM*,-10%,-9%
C#CCOCCOCCOCCNc1nc(N2CCN(C(=O)CCCCCCCCCCNC(=O)[C@H](CCCCN)n3cc(C[C@@H](C)CC)nn3)CC2)nc(N2CCN(C(=O)CCCCCCCCCCNC(=O)[C@H](CCCCN)n3cc(C[C@@H](C)CC)nn3)CC2)n1,40µM*,·,·,·,11µM*,?
CC(=O)N1c2ccc(S(=O)(=O)N3CCCCCC3)cc2CC1C(=O)NCc1ccccc1 (configuration not stated),6%,-1,1%[46.1 µM],·,-4%,-12%
Oc1ccc(CN2CCc3ccccc3C2)c2cccnc12,-29%,-99*,2.6µM*,3.3µM*,·,·
C/C(=N/NC(=O)COc1ccc(C(C)(C)C)cc1)c1ccc(N2CCOCC2)cc1,-3%,15,0.56µM*,-4%,-14%,i
COc1ccc(C(C(=O)NC2CCCCC2)N(C(=O)CCl)c2ccc(C)cc2)cc1 (configuration not stated),?,-99*,?,?,-26%,-2%
Cc1ccc(O[C@@H]2[C@H](O)CO[C@H]2C=CC#Cc2ccc(C(C)(C)C)cc2)cc1,·,·,?,-35%[14.2 µM],·,·
Cc1nc2ccccc2nc1-c1csc(-c2ccccc2)n1,·,·,·,·,-17%,-20%
Cc1ccc(NC(=O)c2cc(S(=O)(=O)N3CCc4ccccc43)cn2C)c(Cl)c1,-10%,-61*,10%[46.1 µM],·,-11%,-18%
Cc1ccccc1NC(=O)CSc1nc2nccnc2c(=O)n1CCc1c[nH]c2ccccc12,-9%,?,-1%[46.1 µM],·,-6%,-13%
CCCN1CNc2c(c(=O)[nH]c(=S)n2CCc2cccc(Cl)c2)C1,·,·,·,·,-6%,-10%
